Calls of active or inactive are those of the source. The calls were made as follows: active = hit-call score of the fitted dose curve at least 0.9, where 1 is the maximum; inactive = score below 0.9.
Assays:
[1] = ATG_PPRE_CIS: Attagene CIS-FACTORIAL HepG2 Assay for human Peroxisome Proliferator-activated Response Element (PPRE) (AID 2282958); details: HepG2 PPRE cis-element reporter, Attagene transcription factor profiling; actives raise or lower the signal
How it was run: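 HepG2 cells are transiently transfected with multiplexed cis-promoter reporter units to report endogenous PPAR activity. After 24 h dosing, reporter mRNA is read by RT-PCR and capillary electrophoresis. Fitting is bidirectional against DMSO.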

[2] = ATG_RORE_CIS: Attagene CIS-FACTORIAL HepG2 Assay for human RAR-related Orphan Receptor Element (RORE) (AID 2282959); details: HepG2 Attagene cis-factorial RORE reporter, mRNA; actives raise or lower the signal
How it was run: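 HepG2 cells carrying transiently transfected cis-regulated reporter units; RORE-driven reporter mRNA quantified 24 h post-dosing by RT-PCR, 6-FAM primer extension, HpaI digestion and capillary electrophoresis. Bidirectional fit versus DMSO.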

[3] = ATG_Sox_CIS: Attagene CIS-FACTORIAL HepG2 Assay for human SRY-box transcription factor (SOX) (AID 2282960); details: HepG2 Attagene cis-factorial SOX reporter, mRNA; actives raise or lower the signal
How it was run: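 HepG2 cells transiently transfected with multiple cis-regulated reporter units, then dosed for 24 h. Reporter mRNA quantified by RT-PCR, fluorescent labelling, HpaI digestion and capillary electrophoresis; bidirectional fit versus DMSO.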

[4] = biological target: Transcription factor Sp1 (Homo sapiens) (UniProt P08047); assay: ATG_Sp1_CIS: Attagene CIS-FACTORIAL HepG2 Assay for human Specificity Protein 1 (Sp1) (AID 2282961); details: HepG2 Sp1 cis-reporter transcription, actives raise or lower the signal
How it was run: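 HepG2 cells transiently transfected with multiplexed cis-regulated reporter constructs, chemical exposure 24 h. Reporter mRNA quantified by RT-PCR with capillary electrophoresis; bidirectional fit relative to DMSO.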

[5] = ATG_SREBP_CIS: Attagene CIS-FACTORIAL HepG2 Assay for human Sterol Regulatory Element Binding (SREBP) (AID 2282962); details: HepG2 Attagene cis-factorial SREBP reporter, mRNA; actives raise or lower the signal
How it was run: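 HepG2 cells transiently transfected with multiplexed cis-promoter reporter units sensing endogenous transcription factors; reporter mRNA measured 24 h after dosing by RT-PCR, 6-FAM labeling, HpaI digestion and capillary electrophoresis. Bidirectional fit versus DMSO.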

[6] = biological target: Signal transducer and activator of transcription 3 (Homo sapiens) (UniProt P40763); assay: ATG_STAT3_CIS: Attagene CIS-FACTORIAL HepG2 Assay for human Signal Transducer and Activator of Transcription 3 (STAT3) (AID 2282963); details: HepG2, Attagene cis-factorial STAT3 reporter transcription; actives raise or lower the signal
How it was run: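 After a 24 h compound incubation, total RNA from MRTU-transfected HepG2 cells was converted to cDNA and reporter sequences PCR-amplified, labelled and profiled by capillary electrophoresis. Gain and loss of signal were referenced to DMSO.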

[7] = ATG_TA_CIS: Attagene CIS-FACTORIAL HepG2 Assay for human TA Basal Promoter (AID 2282964); details: HepG2 Attagene CIS-factorial TA basal promoter reporter; actives raise or lower the signal
How it was run: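 Multiplexed mRNA reporter assay, HepG2, 24 h. Reporter cDNA amplified, 6-FAM primer-extended, HpaI-cut, CE-sized; DMSO = negative control and baseline.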

[8] = ATG_TCF_b_cat_CIS: Attagene CIS-FACTORIAL HepG2 Assay for human T-Cell-Factor with beta-catenin (TCF/b-cat) (AID 2282965); details: HepG2 TCF/beta-catenin cis-reporter transcription, actives raise or lower the signal
How it was run: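 Endogenous TCF/LEF activity read as reporter transcript level via RT-PCR and capillary electrophoresis fluorescence in transfected HepG2, 24 h exposure; gain or loss of signal fitted against DMSO controls.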

[9] = ATG_TAL_CIS: Attagene CIS-FACTORIAL HepG2 Assay for human TAL Basal Promoter (AID 2282966); details: HepG2 Attagene cis-factorial TAL promoter reporter; actives raise or lower the signal;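 also: background control endpoint measuring basal TAL promoter reporter mRNA not a specific factor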
How it was run: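 HepG2 cells were transiently transfected with promoter-driven multiplexed reporter units and dosed for 24 h. Reporter mRNA was measured by RT-PCR with capillary electrophoresis fluorescence; bidirectional fits used DMSO as baseline, serving as a background control.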

[10] = ATG_TGFb_CIS: Attagene CIS-FACTORIAL HepG2 Assay for human Transforming Growth Factor (TGF) (AID 2282967); details: HepG2 Attagene CIS TGFb reporter, mRNA transcription; actives raise or lower the signal
How it was run: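 Transcript-level reporter readout: HepG2 transfectants, 24 h exposure, RNA to cDNA, reporter-specific PCR, fluorescent primer extension, capillary sizing against ROX standards. Gain- or loss-of-signal relative to DMSO.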

Chain of Signal transducer and activator of transcription 3 (Homo sapiens) (P40763 whole entry, looked up): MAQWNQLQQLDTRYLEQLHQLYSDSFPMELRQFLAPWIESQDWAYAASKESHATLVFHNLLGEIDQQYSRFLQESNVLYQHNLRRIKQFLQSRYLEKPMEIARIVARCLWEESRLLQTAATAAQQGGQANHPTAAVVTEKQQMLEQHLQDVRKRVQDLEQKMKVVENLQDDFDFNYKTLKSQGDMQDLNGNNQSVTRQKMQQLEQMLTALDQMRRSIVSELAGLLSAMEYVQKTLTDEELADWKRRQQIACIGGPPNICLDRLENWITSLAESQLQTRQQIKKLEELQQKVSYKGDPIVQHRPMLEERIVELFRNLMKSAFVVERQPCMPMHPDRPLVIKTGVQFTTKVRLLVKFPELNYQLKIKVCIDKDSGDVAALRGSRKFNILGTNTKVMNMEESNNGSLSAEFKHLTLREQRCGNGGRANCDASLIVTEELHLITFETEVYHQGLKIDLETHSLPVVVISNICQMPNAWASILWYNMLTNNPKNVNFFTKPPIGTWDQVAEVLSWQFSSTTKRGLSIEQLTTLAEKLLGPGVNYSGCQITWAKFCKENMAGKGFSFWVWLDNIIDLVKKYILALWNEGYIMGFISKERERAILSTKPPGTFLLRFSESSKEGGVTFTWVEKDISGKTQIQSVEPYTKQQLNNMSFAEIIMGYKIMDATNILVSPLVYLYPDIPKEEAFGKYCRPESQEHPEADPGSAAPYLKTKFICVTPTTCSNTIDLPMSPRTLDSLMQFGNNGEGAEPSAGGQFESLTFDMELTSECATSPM
Chain of Transcription factor Sp1 (Homo sapiens) (P08047 whole entry, looked up): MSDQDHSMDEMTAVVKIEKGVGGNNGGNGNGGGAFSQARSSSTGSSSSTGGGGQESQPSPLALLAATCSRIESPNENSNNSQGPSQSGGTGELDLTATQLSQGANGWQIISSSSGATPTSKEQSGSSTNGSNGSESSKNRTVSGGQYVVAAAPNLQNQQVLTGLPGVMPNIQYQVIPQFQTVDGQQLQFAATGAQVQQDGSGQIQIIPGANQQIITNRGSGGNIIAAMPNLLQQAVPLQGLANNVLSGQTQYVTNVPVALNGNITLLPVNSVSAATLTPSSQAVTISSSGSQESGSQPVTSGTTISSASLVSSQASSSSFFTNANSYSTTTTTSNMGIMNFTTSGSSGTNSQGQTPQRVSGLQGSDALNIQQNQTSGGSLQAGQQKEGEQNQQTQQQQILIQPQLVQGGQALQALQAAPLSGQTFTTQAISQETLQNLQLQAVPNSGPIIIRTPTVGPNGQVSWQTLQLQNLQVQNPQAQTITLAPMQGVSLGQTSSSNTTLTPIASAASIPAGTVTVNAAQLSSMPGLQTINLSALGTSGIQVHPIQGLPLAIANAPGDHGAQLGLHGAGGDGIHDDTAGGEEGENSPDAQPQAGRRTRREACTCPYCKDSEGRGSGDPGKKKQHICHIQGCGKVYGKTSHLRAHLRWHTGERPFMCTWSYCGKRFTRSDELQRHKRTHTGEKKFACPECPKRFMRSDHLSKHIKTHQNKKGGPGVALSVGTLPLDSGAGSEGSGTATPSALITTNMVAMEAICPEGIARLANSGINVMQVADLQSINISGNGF

Row | Structure (SMILES) | outcome [1] | outcome [2] | outcome [3] | outcome [4] | outcome [5] | outcome [6] | outcome [7] | outcome [8] | outcome [9] | outcome [10] | AC50 [10] | AC50 [2] | AC50 [3] | AC50 [5] | AC50 [1] | AC50 [4] | AC50 [8] | AC50 [9] | AC50 [6]
1 | C=CCCl | inactive | inactive | inactive | inactive | inactive | inactive | inactive | inactive | inactive | inactive |  |  |  |  |  |  |  |  | 
2 | COc1ccc([N+](=O)[O-])cc1O | inactive | inactive | inactive | inactive | inactive | inactive | inactive | inactive | inactive | inactive |  |  |  |  |  |  |  |  | 
3 | CCN(CC)C(=O)C(Cl)=C(C)OP(=O)(OC)OC | inactive | inactive | inactive | inactive | inactive | inactive | inactive | inactive | inactive | inactive |  |  |  |  |  |  |  |  | 
4 | CCCSP(=S)(OCC)Oc1ccc(Cl)cc1Cl (configuration not stated) | inactive | inactive | inactive | inactive | inactive | inactive | inactive | inactive | inactive |  | 137 µM (active) |  |  |  |  |  |  |  | 
5 | OCCCCO | inactive | inactive | inactive | inactive | inactive | inactive | inactive | inactive | inactive | inactive |  |  |  |  |  |  |  |  | 
6 | CC(C)(C)c1ccccc1O | inactive |  |  | inactive |  | inactive | inactive | inactive | inactive | inactive |  | 160 µM (active) | 100 µM (active) | 163 µM (active) |  |  |  |  | 
7 | Clc1cccc(Cl)c1Cl | inactive | inactive | inactive | inactive | inactive | inactive | inactive | inactive | inactive | inactive |  |  |  |  |  |  |  |  | 
8 | CCN(N=O)C(N)=O | inactive | inactive | inactive | inactive | inactive | inactive | inactive | inactive | inactive | inactive |  |  |  |  |  |  |  |  | 
9 | Nc1ccc(Br)cc1 | inactive | inactive | inactive | inactive | inactive | inactive | inactive | inactive | inactive | inactive |  |  |  |  |  |  |  |  | 
10 | O=C(O)C1(c2ccc3c(c2)OC[C@H](Cc2ccc(-c4ccccc4)cc2)[C@H]3O)CCCC1 | inactive | inactive | inactive | inactive |  | inactive | inactive | inactive | inactive | inactive |  |  |  | 5.92 µM (active) |  |  |  |  | 
11 | CC(C)(COCC1CO1)COCC1CO1 (configuration not stated) | inactive | inactive | inactive | inactive | inactive | inactive | inactive | inactive | inactive | inactive |  |  |  |  |  |  |  |  | 
12 | CCOP(=S)(OCC)Oc1ccc(Cl)cc1Cl | inactive | inactive | inactive | inactive | inactive | inactive | inactive | inactive | inactive | inactive |  |  |  |  |  |  |  |  | 
13 | CCOC(=O)c1ccccc1S(=O)(=O)NC(=O)Nc1nc(Cl)cc(OC)n1 | inactive | inactive | inactive | inactive | inactive | inactive | inactive | inactive | inactive | inactive |  |  |  |  |  |  |  |  | 
14 | O=C(NC(=O)c1c(F)cccc1F)Nc1cc(Cl)c(Oc2ncc(C(F)(F)F)cc2Cl)c(Cl)c1 | inactive | inactive | inactive | inactive | inactive | inactive | inactive | inactive | inactive | inactive |  |  |  |  |  |  |  |  | 
15 | C=CC(=O)NC(C)(C)CC(C)=O | inactive | inactive | inactive | inactive | inactive | inactive | inactive | inactive | inactive | inactive |  |  |  |  |  |  |  |  | 
16 | CN(CCCC(O)c1cccnc1)N=O (configuration not stated) | inactive | inactive | inactive | inactive | inactive | inactive | inactive |  |  | inactive |  |  |  |  |  |  |  |  | 
17 | Cc1cc(Cl)ccc1OC(C)C(=O)O (configuration not stated) |  | inactive | inactive | inactive | inactive | inactive | inactive | inactive | inactive | inactive |  |  |  |  | 68.4 µM (active) |  |  |  | 
18 | C=C(C)[C@@H]1CC=C(C=O)CC1 | inactive | inactive | inactive | inactive | inactive | inactive | inactive | inactive | inactive | inactive |  |  |  |  |  |  |  |  | 
19 | CCCSP(=S)(OCC)Oc1ccc(SC)cc1 (configuration not stated) | inactive | inactive | inactive | inactive | inactive | inactive | inactive | inactive |  |  | 100 µM (active) |  |  |  |  |  |  |  | 
20 | Clc1cccc(Cl)c1 | inactive | inactive | inactive | inactive | inactive |  | inactive | inactive | inactive | inactive |  |  |  |  |  |  |  |  | 
21 | Cc1cc(Cl)ccc1O | inactive | inactive | inactive | inactive | inactive | inactive | inactive | inactive |  | inactive |  |  |  |  |  |  |  |  | 
22 | C[CH2][Hg][S]c1ccccc1C(=O)O |  |  |  |  |  |  | inactive |  |  | inactive |  | 2.97 µM (active) | 2.56 µM (active) | 2.66 µM (active) | 0.814 µM (active) | 1.51 µM (active) | 6.54 µM (active) | 1.87 µM (active) | 
23 | CCCCCCCCCCCCN(C)C | inactive | inactive | inactive |  |  | inactive | inactive |  |  | inactive |  |  |  | 49 µM (active) |  | 53.2 µM (active) | 48.4 µM (active) |  | 
24 | O=[N+]([O-])c1ccc(Cl)c([N+](=O)[O-])c1 | inactive | inactive | inactive | inactive | inactive |  | inactive |  | inactive |  | 3.71 µM (active) |  |  |  |  |  |  |  | 5.93 µM (active)

Source: PubChem BioAssay (EPA / NIEHS)
